A number with no mark means an inactive call. Records with an inconclusive call do not appear. Entries that show only a call come without a potency. Activity calls are given as the source filed them. Unless noted, the call rests on the fitted dose curve; in most records, active means well fitted curve in the direction sought with a large enough effect in the repeat runs; inconclusive means weak or mixed curves; inactive means no such curve, though single readings can be large; an effect the other way counts as inactive or inconclusive.
Experiments:
[1] = qHTS assay to identify small molecule agonists of the estrogen receptor alpha (ER-alpha) signaling pathway in the presence of an antagonist - cell viability counter screen (AID 1259386);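 further: series mostly up to about 92 µM; cells exposed to compounds for 22 h at 37 °C before the viability read; nearly all actives have a fitted effect of over 30% in size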
Outline: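 VM7Luc4E2 cells (endogenous full-length ER-alpha, 4×ERE-luciferase) were held 5 days in phenol red-free medium with 10% charcoal-stripped FBS, plated, then given 10.0nM ICI-182,780 and compounds at 15 concentrations for 22hr at 37C; viability read by CellTiter-Fluor fluorescence.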

[2] = molecular target: Progesterone receptor (Homo sapiens) (UniProt P06401); test: qHTS assay to identify small molecule agonists of the progesterone receptor (PR) signaling pathway (AID 1346784; calls by dose curve; further: nearly all actives have a fitted effect of over 30% in size)
Outline: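 Using charcoal-stripped serum (2%) to limit endogenous steroids, PR-UAS-bla HEK 293T cells received compounds for 16 hr at 37C after 6 hr plating; beta-lactamase FRET fluorescence was recorded following 2 hr substrate loading at room temperature.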

[3] = qHTS assay to identify small molecule antagonists of the progesterone receptor (PR) signaling pathway - cell viability counter screen (AID 1346798); further: nearly all actives have a fitted effect of over 50% in size; further: potency means the concentration at half of the fitted maximal effect; on activity change, negative = cytotoxicity: series mostly up to about 92 µM
Outline: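 ATP content as viability readout: CellTiter-Glo luminescence, 30 min room temperature, in PR-UAS-bla HEK293T cells after 16 hr compound/R5020 treatment at 37C and 5% CO2.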

[4] = qHTS assay to identify small molecule antagonists of the TGF-beta/Smad signaling pathway - cell viability counter screen (AID 1346824); further: nearly all actives have a fitted effect of over 50% in size
Outline: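 Cytotoxicity counter-screen run in the same wells as the beta-lactamase Smad reporter read: CellTiter-Glo luminescence after 30 min at room temperature. HEK 293T SBE-bla cells had 5 hr compound exposure at 37 C with TGF-beta1 (0.25 ng/mL stock).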

[5] = qHTS assay to identify small molecule agonists of the TGF-beta/Smad signaling pathway - cell viability counter screen (AID 1346829); further: top concentration of the series differs between compounds; nearly all actives have a fitted effect of over 45% in size
Outline: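 SBE-bla HEK 293T cells plated overnight, compound exposure 5 hr at 37 C. Viability read in the same wells by CellTiter-Glo luminescence after 30 min at room temperature, following the beta-lactamase read.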

[6] = qHTS assay to identify small molecule agonists of the TGF-beta/Smad signaling pathway (AID 1346859; active means well fitted activation curve with a large enough effect in the signal ratio in the repeat runs, not every such curve was filed as active; the % refers to the signal ratio; further: series mostly up to about 77 µM)
Outline: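 Stable Smad binding element-beta-lactamase HEK 293T cells; 5 hr compound exposure at 37 C under 5% CO2; 2 hr room-temperature substrate step; fluorescence excited at 405 nm, collected at 460 nm and 530 nm.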

[7] = molecular target: Thyrotropin-releasing hormone receptor (Homo sapiens) (UniProt P34981); test: qHTS assay to identify small molecule antagonists of the thyrotropin-releasing hormone receptor (TRHR) signaling pathway (AID 1346877; active means well fitted inhibition curve with a large enough effect in the repeat runs, not every such curve was filed as active; further: series mostly up to about 51 µM)
Outline: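 TRHR-expressing HEK293 cells were seeded, cultured 18 h at 37 °C, then loaded with calcium dye for 2 h. Compounds were pre-incubated 5 min at room temperature before 1 nM TRH (final) was added, and kinetic fluorescence was recorded for 3 min.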

[8] = molecular target: Thyrotropin-releasing hormone receptor (Homo sapiens) (UniProt P34981); test: qHTS assay to identify small molecule agonists of the thyrotropin-releasing hormone receptor (TRHR) signaling pathway (AID 1346891; calls by dose curve; further: series mostly up to about 58 µM)
Outline: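 In 1536-format, 1500 TRHR-Hek293 cells per well grew 18 h, took up calcium dye for 2 h at 37 °C, received compound, and were read kinetically; 15-point titrations, triplicates.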

[9] = Human pregnane X receptor (PXR) small molecule agonists, qHTS cell viability counter screen (AID 1346977); further: nearly all actives have a fitted effect of over 50% in size
Outline: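 Readout is CellTiter-Fluor fluorescence from PXR-Luc HepG2 cells. Plated cells rested 5hr, then were treated with compounds for 24hr at 37C and 5% CO2, with reagent present during the last hour.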

[10] = Caspase-3/7 induction in HepG2 cells by small molecules, qHTS assay (AID 1346978); further: nearly all actives have a fitted effect of over 15% in size
Outline: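 Caspase-3/7 induction was measured by Caspase-Glo 3/7 luminescence (30 min, room temperature) after a 17 hr compound exposure of wild-type HepG2 cells seeded at 2,000 per well and pre-incubated 5 hr.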

[11] = Caspase-3/7 induction in CHO-K1 cells by small molecules, qHTS cell viability counter screen (AID 1346979); further: nearly all actives have a fitted effect of over 35% in size; further: potency means the concentration at half of the fitted maximal effect
Outline: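 To flag cytotoxic compounds, treated CHO-K1 wild-type cells were given CellTiter-Fluor at 16hr and read fluorescently after 1hr at 37C; the caspase-3/7 luminescence was measured in these same wells.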

[12] = Caspase-3/7 induction in CHO-K1 cells by small molecules, qHTS assay (AID 1346980); further: nearly all actives have a fitted effect of over 15% in size
Outline: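 Luminescent Caspase-Glo 3/7 read (30min, room temperature) quantified apoptosis induction. Cells were wild-type CHO-K1, treated with compound for 17hr at 37 C and 5% CO2.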

[13] = Caspase-3/7 induction in HepG2 cells by small molecules, qHTS cell viability counter screen (AID 1346981); further: series mostly up to about 92 µM; nearly all actives have a fitted effect of over 30% in size
Outline: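 Wild-type HepG2 cells (2,000/well) were allowed to settle for 5 hr at 37 C, 5% CO2, then dosed with compounds in DMSO by pin transfer. After 16 hr at 37 C, CellTiter-Fluor was added and fluorescence read 1 hr later.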

[14] = molecular target: Nuclear receptor subfamily 1 group I member 2 (Homo sapiens) (UniProt O75469); test: Human pregnane X receptor (PXR) small molecule agonists, qHTS assay (AID 1346982); further: nearly all actives have a fitted effect of over 35% in size
Outline: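 PXR-Luc HepG2 cells (CYP3A4 promoter-driven luciferase) were seeded in medium with 5% charcoal-stripped FBS, left 5 hr at 37 C, then exposed to compounds in DMSO for 24 hr. Luminescence was read after ONE-Glo addition.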

[15] = molecular target: Nuclear receptor subfamily 1 group I member 2 (Rattus norvegicus) (UniProt Q9R1A7); test: Rat pregnane X receptor (rPXR) activation by small molecules, qHTS assay (AID 1346983); details: rPXR luciferase reporter cells, One-Glo luminescence, 24 h; max activation: hits give high values; further: nearly all actives have a fitted effect of over 20% in size; further: potency means the concentration at half of the fitted maximal effect
Outline: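 Luminescent readout (One-Glo luciferase, 30 min room temperature) followed 24 hr compound treatment at 37 C of rPXR cells plated 2,000 per well and preincubated 5hr; qHTS format with compounds delivered in DMSO.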

[16] = molecular target: Nuclear receptor subfamily 1 group I member 2 (Homo sapiens) (UniProt O75469); test: Human pregnane X receptor (PXR) activation by small molecules, qHTS assay (AID 1346985); further: nearly all actives have a fitted effect of over 40% in size
Outline: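 DPX-2 cells (HepG2 co-transfected with a PXR response element and a CYP3A4-promoter luciferase construct) were seeded at 2,000 per well, rested 5 hr at 37C, then exposed to DMSO-dissolved compounds for 24 hr. Activation was read as luciferase luminescence.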

[17] = molecular target: Cytochrome P450 2D6 (Homo sapiens) (UniProt P10635); test: Cytochrome P450 Family 2 Subfamily D Member 6 (CYP2D6) small molecule antagonists: luciferase reporter qHTS assay (AID 1671196); further: nearly all actives have a fitted effect of over 50% in size; further: potency means the concentration at half of the fitted maximal effect; on activity change, negative = inhibition: series mostly up to about 120 µM
Outline: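 CYP2D6 enzyme–substrate mix was held with compound for 10 min at room temperature, then NADPH regeneration solution was added and the reaction ran 1 h at room temperature. Luciferin product was detected by luminescence after 20 min with detection reagent.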

[18] = qHTS assay to identify small molecule agonists of the progesterone receptor (PR) signaling pathway - cell viability counter screen (AID 1346799; calls by dose curve; further: nearly all actives have a fitted effect of over 45% in size; further: potency means the concentration at half of the fitted maximal effect)
Outline: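 Cytotoxicity in PR-bla HEK293T cells: 16 h compound, 37C; CellTiter-Glo added post-FRET read; luminescence after 30 min RT.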

Chain of Nuclear receptor subfamily 1 group I member 2 (Rattus norvegicus) (Q9R1A7 whole entry, looked up): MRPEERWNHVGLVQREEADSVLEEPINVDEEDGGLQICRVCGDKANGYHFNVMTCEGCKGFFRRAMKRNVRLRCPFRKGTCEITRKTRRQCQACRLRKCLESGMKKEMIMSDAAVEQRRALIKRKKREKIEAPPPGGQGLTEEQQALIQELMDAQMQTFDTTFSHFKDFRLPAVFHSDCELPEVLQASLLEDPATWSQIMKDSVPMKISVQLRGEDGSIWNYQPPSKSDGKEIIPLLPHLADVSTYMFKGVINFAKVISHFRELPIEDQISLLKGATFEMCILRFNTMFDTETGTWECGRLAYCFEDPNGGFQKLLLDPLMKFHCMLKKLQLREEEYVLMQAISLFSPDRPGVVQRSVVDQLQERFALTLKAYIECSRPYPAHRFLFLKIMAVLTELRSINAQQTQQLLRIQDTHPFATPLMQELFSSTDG
Chain of Nuclear receptor subfamily 1 group I member 2 (Homo sapiens) (O75469 whole entry, looked up): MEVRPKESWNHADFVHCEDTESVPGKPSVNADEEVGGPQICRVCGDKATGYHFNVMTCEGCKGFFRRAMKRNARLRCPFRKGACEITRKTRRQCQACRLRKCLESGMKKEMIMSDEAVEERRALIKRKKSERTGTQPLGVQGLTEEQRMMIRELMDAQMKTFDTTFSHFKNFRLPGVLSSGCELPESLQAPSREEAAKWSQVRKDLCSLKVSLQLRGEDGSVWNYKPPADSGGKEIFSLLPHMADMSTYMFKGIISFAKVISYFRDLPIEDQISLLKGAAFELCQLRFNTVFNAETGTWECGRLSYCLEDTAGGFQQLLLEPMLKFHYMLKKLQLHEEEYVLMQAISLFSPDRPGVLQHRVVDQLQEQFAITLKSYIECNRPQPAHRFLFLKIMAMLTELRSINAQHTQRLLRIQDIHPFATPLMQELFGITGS
Chain of Progesterone receptor (Homo sapiens) (P06401 whole entry, looked up): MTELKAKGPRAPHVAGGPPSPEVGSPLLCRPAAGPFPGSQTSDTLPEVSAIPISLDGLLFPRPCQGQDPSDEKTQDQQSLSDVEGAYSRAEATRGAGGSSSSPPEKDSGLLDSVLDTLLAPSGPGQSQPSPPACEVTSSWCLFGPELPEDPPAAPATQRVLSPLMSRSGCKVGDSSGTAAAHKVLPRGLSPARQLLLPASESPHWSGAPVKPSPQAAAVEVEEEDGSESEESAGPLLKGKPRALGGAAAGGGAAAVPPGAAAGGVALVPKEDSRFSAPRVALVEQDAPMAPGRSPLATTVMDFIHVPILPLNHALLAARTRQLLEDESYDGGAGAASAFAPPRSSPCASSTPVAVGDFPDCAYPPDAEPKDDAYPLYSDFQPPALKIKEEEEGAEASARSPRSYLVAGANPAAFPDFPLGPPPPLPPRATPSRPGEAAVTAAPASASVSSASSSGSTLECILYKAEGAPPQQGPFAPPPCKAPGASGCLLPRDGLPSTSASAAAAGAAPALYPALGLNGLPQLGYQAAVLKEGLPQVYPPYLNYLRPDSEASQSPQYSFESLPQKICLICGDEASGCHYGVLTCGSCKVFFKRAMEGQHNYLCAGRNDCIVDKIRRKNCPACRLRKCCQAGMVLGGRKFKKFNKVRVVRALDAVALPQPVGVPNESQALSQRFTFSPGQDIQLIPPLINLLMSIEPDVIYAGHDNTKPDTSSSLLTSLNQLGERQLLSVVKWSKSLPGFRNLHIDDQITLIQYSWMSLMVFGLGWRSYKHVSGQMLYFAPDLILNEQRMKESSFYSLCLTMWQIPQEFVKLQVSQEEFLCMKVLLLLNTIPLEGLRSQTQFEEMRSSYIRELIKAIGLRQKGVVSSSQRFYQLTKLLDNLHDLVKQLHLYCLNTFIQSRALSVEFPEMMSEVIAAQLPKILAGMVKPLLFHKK
Chain of Thyrotropin-releasing hormone receptor (Homo sapiens) (P34981 whole entry, looked up): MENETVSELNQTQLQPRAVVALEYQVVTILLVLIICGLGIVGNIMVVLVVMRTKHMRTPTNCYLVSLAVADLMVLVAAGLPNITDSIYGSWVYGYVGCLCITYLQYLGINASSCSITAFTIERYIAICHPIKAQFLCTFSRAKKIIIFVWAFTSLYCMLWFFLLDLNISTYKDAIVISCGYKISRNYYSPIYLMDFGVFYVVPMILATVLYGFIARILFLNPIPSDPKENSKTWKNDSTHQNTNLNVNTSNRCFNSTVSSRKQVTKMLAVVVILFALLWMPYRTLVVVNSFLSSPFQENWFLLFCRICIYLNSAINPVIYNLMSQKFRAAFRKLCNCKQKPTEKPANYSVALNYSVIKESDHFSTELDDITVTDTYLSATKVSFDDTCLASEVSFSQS
Chain of Cytochrome P450 2D6 (Homo sapiens) (P10635 whole entry, looked up): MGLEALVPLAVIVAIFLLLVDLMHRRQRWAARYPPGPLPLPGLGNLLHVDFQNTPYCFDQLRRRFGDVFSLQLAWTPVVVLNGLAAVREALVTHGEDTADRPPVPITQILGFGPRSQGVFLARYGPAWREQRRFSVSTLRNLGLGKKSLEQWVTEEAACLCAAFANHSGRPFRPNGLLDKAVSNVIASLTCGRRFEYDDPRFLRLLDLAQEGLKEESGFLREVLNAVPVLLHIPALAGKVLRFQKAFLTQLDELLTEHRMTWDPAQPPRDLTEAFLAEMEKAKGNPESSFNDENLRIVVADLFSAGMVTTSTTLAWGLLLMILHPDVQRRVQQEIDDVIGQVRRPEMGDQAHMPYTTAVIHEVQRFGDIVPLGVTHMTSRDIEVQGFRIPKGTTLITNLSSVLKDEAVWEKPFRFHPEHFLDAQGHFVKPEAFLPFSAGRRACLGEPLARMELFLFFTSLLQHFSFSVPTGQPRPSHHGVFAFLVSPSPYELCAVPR

CC[C@H](C)[C@H](N)C(=O)O
Potency [1]: inactive | outcome [2]: inactive | Potency [3]: inactive | Potency [4]: inactive | Potency [5]: inactive | outcome [6]: inactive | outcome [7]: inactive | Potency [8]: inactive | Potency [9]: inactive | outcome [10]: inactive | Potency [11]: inactive | Potency [12]: inactive | Potency [13]: inactive | Potency [14]: inactive | max activation [15]: -0.0819% | Potency [16]: inactive | Potency [17]: inactive

N[C@H]1C(O)O[C@H](CO)[C@H](O)[C@@H]1O (some centres not stated)
Potency [1]: inactive | outcome [2]: inactive | Potency [3]: inactive | Potency [4]: inactive | Potency [5]: inactive | outcome [6]: inactive | outcome [7]: inactive | Potency [8]: inactive | Potency [9]: inactive | outcome [10]: inactive | Potency [11]: inactive | Potency [12]: inactive | Potency [13]: inactive | Potency [17]: inactive

COCCOCCOCCOCCOC
Potency [1]: inactive | outcome [2]: inactive | Potency [3]: 21.7 µM (active) | Potency [4]: inactive | Potency [5]: inactive | outcome [6]: inactive | Potency [8]: inactive | Potency [9]: inactive | outcome [10]: inactive | Potency [11]: inactive | Potency [12]: inactive | Potency [13]: inactive | Potency [14]: inactive | Potency [17]: inactive

CC(C)=CCCC(C)CC=O (configuration not stated)
Potency [1]: inactive | outcome [2]: inactive | Potency [3]: inactive | Potency [4]: inactive | Potency [5]: inactive | outcome [6]: inactive | Potency [9]: inactive | outcome [10]: inactive | Potency [11]: inactive | Potency [13]: inactive

NC[C@H]1O[C@H](O[C@H]2[C@H](O)[C@@H](O[C@H]3O[C@H](CO)[C@@H](O)[C@H](N)[C@H]3O)[C@H](N)C[C@@H]2N)[C@H](O)[C@@H](O)[C@@H]1O
activity change, negative = cytotoxicity [1]: -3.74% [at 8.39 µM] | activation [2]: 0.496% [at 8.39 µM] | activity change, negative = cytotoxicity [3]: 1.76% [at 8.39 µM] | viability change, negative = cytotoxic [4]: 0.819% [at 6.97 µM] | activity change, negative = cytotoxicity [5]: 4.11% [at 6.97 µM] | activity change, negative = cytotoxicity [9]: -6.07% [at 8.39 µM] | caspase activation [10]: 0.334% [at 8.39 µM] | activity change, negative = cytotoxicity [13]: -2.29% [at 8.39 µM] | activation [14]: 13.1% [at 8.39 µM] | max activation [15]: -1% | Potency [16]: inactive | activity change, negative = inhibition [17]: -0.562% [at 10.5 µM]

CN1CCC(=C2c3ccccc3CCc3sccc32)CC1
Potency [1]: inactive | outcome [2]: inactive | Potency [18]: 15 µM (active) | Potency [4]: inactive | Potency [5]: inactive | outcome [6]: inactive | outcome [10]: inactive | Potency [11]: inactive | Potency [12]: inactive | Potency [13]: inactive | max activation [15]: 0.0937% | Potency [16]: inactive | Potency [17]: 1.23 µM (active)

CC[C@]12CCCN3CCc4c(n(c5ccccc45)C(=O)C1)[C@@H]32
Potency [1]: inactive | outcome [2]: inactive | Potency [3]: inactive | Potency [18]: inactive | Potency [4]: inactive | Potency [5]: inactive | outcome [6]: inactive | Potency [9]: inactive | outcome [10]: inactive | Potency [11]: 26.6 µM (active) | Potency [15]: 8.91 µM (active) | Potency [17]: 0.155 µM (active)

Source: PubChem BioAssay (Tox21)
